The list is not random: actives were taken first. Their share in the collection is about 2.7%.
TMEM16A act = activators or potentiators of mouse TMEM16A chloride channel. B-score at 10 µM. 340,000 tested, 0.3% active. HEK293 TMEM16A/YFP-H148Q/I152L, iodide quench fluorescence; stronger effect = lower value. Q8BHY3;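 active = fluorescence-ratio B-score plate-corrected deviation score at least 3 library SD below zero, with starting fluorescence score within 5 deviations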;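 also: channel opened by trigger with iodide after compound preincubation; score built on the fluorescence ratio of max minus min over baseline; more negative score means more quench and so TMEM16A activation or potentiation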
ANO1 block = mouse TMEM16A channel inhibition, primary screen. 310,000 tested, 1.2% active. AID 588511. HEK293 TMEM16A/YFP iodide influx fluorescence, ionomycin. Q8BHY3. normalized B-score (activity score, 25-100; higher = stronger inhibition) at 10 µM;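 active = ratio plate-corrected score three or more library SD toward inhibition, starting fluorescence score within five deviations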;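 also: score derived from kinetic fluorescence span divided by baseline fluorescence per well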
IDE cell activ = boosts human insulin-degrading enzyme activity in HEK cells; P14735; FAbeta-B cleavage, fluorescence polarization; 0% vehicle, 100% cell-free pure enzyme wells; activation, % at 5.96 µM; 340,000 tested, 0.073% active;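 active = activation above the mean of all tested compounds plus 3 SD, set per screening campaign, cut at about 17% in these data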
CHT inh = inhibitors of human choline transporter CHT | CHT-expressing cells, membrane potential dye, choline response; stronger effect = lower value | B-score at 10 µM | 310,000 tested, 0.86% active | AID 488975;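 active = B-score over 3 SD under the library average, and starting fluorescence ratio not unusually high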;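 also: choline stimulus applied at its EC90 after an EC20 pre-addition; B-score computed on integrated fluorescence ratio after choline addition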
CHT allo act = allosterically activates the human high affinity choline transporter; Q9GZV3; CHT-expressing cells, membrane potential dye, choline EC20; stronger effect = higher value; LV-AA mutant CHT in HEK293 cells; B-score at 10 µM; 310,000 tested, 0.49% active; AID 488977;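 active = initial fluorescence not abnormally high and integrated response B-score, plate-corrected, over 3 SD above library mean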
IDE inh = inhibits human insulin-degrading enzyme in HEK cells. P14735. FAbetaB cleavage, fluorescence polarization. inhibition, % at 5.59 µM. 320,000 tested, 0.41% active;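 active = percent inhibition above the average of all tested compounds plus 3 SD, set per screening campaign, cut at about 16% in these data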;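 also: IDE supplied by intact live HEK cells; FP after avidin binding of uncleaved biotin substrate so inhibition keeps polarization high; 0% = DMSO wells and 100% = 60 µM reference IDE inhibitor Ii1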
TMEM16A reconf = re-confirmation of mouse TMEM16A chloride channel inhibitors; shares compounds with ANO1 block; HEK293 TMEM16A/YFP-H148Q, iodide quench fluorescence; ionomycin added to raise cell calcium; inhibition, % at 10 µM; 2,300 tested, 39% active;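 active = mean duplicate percent inhibition, scaled so buffer wells are 0 and the reference blocker 100, over three buffer SD above buffer mean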
TMEM16A Ca cntr = counter-screen for TMEM16A inhibitors: effect on calcium mobilization; shares compounds with ANO1 block; TMEM16A/YFP HEK293, Fluo4 calcium mobilization; calcium response (% of ionomycin), % at 10 µM; 2,300 tested, 2% active; AID 652231;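 active = duplicate-averaged calcium signal over 20% of the ionomycin maximum, relative to buffer baseline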;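 also: each well's signal is peak minus trough fluorescence divided by its pre-addition baseline; 0% = buffer wells and 100% = ionomycin wells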
YFP-HEK293 quench = counter-screen for TMEM16A inhibitors: effect in parental YFP-HEK293 cells; shares compounds with ANO1 block; iodide YFP quench, ionomycin; YFP ratio F(max-min)/F0 at 10 µM; 2,300 tested, under 10 active; AID 652233;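 active = yellow fluorescent protein signal ratio exceeding the buffer control mean by over 5 SD of those controls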;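 also: ratio is mean of duplicate wells from kinetic YFP trace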
ClC-1 inh = selectivity of TMEM16A inhibitors: inhibition of rat ClC-1 chloride channel | shares compounds with ANO1 block | AID 652236 | ratio percent, % at 10 µM | CHO ClC-1-YFP, iodide influx fluorescence quench; iodide control reads 0, buffer control 100 | 2,300 tested, under 10 active;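 active = duplicate-mean ratio percent above the mean of iodide-only control wells, which defines zero, plus 5 of their SD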;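 also: higher percent means stronger block of ClC-1 iodide influx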
An asterisk follows results filed as active; i = inactive; x = no result shown.

SMILES	TMEM16A act	ANO1 block	IDE cell activ	CHT inh	CHT allo act	IDE inh	TMEM16A reconf	TMEM16A Ca cntr	YFP-HEK293 quench	ClC-1 inh
O=C(CCC(=O)c1ccc(Cl)s1)Nc1ncccc1O	i	x	1	x	x	-2	x	x	x	x
Cc1c(-c2c(C#N)c(N)nc3c2CCCCCC3)cnn1C	i	i	-3	i	i	1	x	x	x	x
CCCc1c(C(=O)N/N=C/c2ccccc2C(F)(F)F)nnn1-c1nonc1N	i	i	2	i	i	2	x	x	x	x
COc1cc(C=NO)nc(-c2ccccn2)c1	i	x	3	x	x	x	x	x	x	x
C[C@@H]1CN([C@H](C)CO)C(=O)Cc2cc(NC(=O)Nc3ccccc3)ccc2O[C@@H]1CN(C)Cc1ccc2c(c1)OCO2	i	x	8	x	x	-2	x	x	x	x
COc1cc(CCC(=O)OCC(=O)Nc2sccc2C(N)=O)cc(OC)c1OC	i	x	1	x	x	x	x	x	x	x
O=C(OCCN1CCN(c2ncc(C(F)(F)F)cc2Cl)CC1)c1ccc(Cl)cc1	i	100*	5	i	i	1	i	i	-1.1	-6
CC(C)CCOc1cccc(OCC(=O)Nc2ccncc2)c1	i	25*	-2	i	i	1	17%*	i	-1.2	-8
CCN(CC)S(=O)(=O)c1cccc(NC(=O)CNc2cccc(S(=O)(=O)N3CCCC3)c2)c1	i	25*	5	i	i	-3	i	i	-1	-16
CC(C)c1ccc(C(=O)Nc2ccc(CN3CCOCC3)cc2)cc1	i	100*	3	i	i	4	i	i	-1.1	-14
Cc1cc(=O)oc2cc(OCC(=O)N3CCCC3)c(Cl)cc12	i	x	4	x	x	2	x	x	x	x
CNc1ccccc1C(C)(C)c1cc(-c2cccc(OC)c2)no1	i	25*	x	i	i	2	23%*	i	-0.85	-4
O=c1c(-c2ccc(Cl)cc2)c[nH]n1-c1ccccc1	i	i	1	i	i	2	x	x	x	x
Cc1ccc(Nc2nc(COC(=O)C3CC3)cs2)cc1	i	100*	1	i	i	-2	21%*	i	-0.83	-8
CCC(C(=O)N1CCN(C(=O)c2ccco2)CC1)c1ccccc1 (centres undefined)	i	100*	1	i	i	2	i	i	-0.97	-22
COc1ccc(C(=O)Nc2ccc(Cl)c(S(=O)(=O)N3CCOCC3)c2)cc1	i	x	5	x	x	2	x	x	x	x
COc1ccc(NC(=O)COc2cc(C)cc(C)c2)cc1S(=O)(=O)N1CCCCC1	i	25*	-2	i	i	4	i	i	-0.89	-20
Fc1ccccc1Nc1nc2ccccc2o1	i	i	-1	i	i	3	x	x	x	x
Cn1c(Cc2cccs2)nnc1SCC(=O)N1CCCc2ccccc21	i	i	0	i	i	1	x	x	x	x
O=C(CSc1ncnc2c1oc1ccccc12)N1CCCc2ccccc21	i	100*	-3	i	i	1	28%*	i	-0.8	-8
COc1ccccc1C1=NOC(Cn2c(NCC3CCCO3)nc3c2c(=O)n(C)c(=O)n3C)C1 (centres undefined)	i	i	2	i	i	3	i	i	-1	-10
O=C(COc1ccc(S(=O)(=O)N2CCCCC2)cc1)N1CCCC1	i	i	-1	i	i	0	x	x	x	x
COc1ccc(NC(=O)c2ccc(CN3CCc4ccccc4C3)cc2)cc1OC	i	i	0	i	i	3	x	x	x	x
CCOC(=O)c1ccc(NC(=S)N2CCSC2c2ccc(Br)cc2)cc1 (centres undefined)	-6.5*	25*	2	i	i	5	82%*	i	-1.1	-2
CCOC(=O)c1c(NC(=O)CSc2nnc(Cc3ccccc3)o2)sc(C)c1C	i	100*	3	i	i	-3	i	i	-1.2	0
SMILES	TMEM16A act	ANO1 block	IDE cell activ	CHT inh	CHT allo act	IDE inh	TMEM16A reconf	TMEM16A Ca cntr	YFP-HEK293 quench	ClC-1 inh
C[C@@H]1CN=C2N(CCNC(=O)CCC3CCCCC3)[C@H](Cc3ccc(O)cc3)CN21	i	i	-1	i	i	12	x	x	x	x
CCCCNC(=S)Nc1cccc(S(=O)(=O)NC2=NCCC2)c1	i	i	5	i	i	7	x	x	x	x
COc1c(C(=O)Nc2ccc(Cc3ccncc3)cc2)ccc2ccccc12	i	100*	2	i	i	3	i	i	-1.1	-8
CC1(C)C2CCC1(CS(=O)(=O)N1CCN(c3ccc(F)cc3)CC1)C(=O)C2 (centres undefined)	i	i	1	i	i	-5	x	x	x	x
O=C(Cc1cccc(NC(=O)C2CCCN(C(=O)C3CCC3)C2)c1)Nc1ccc(C(=O)N2CCCCC2)cc1 (centres undefined)	x	x	5	x	x	x	x	x	x	x
CC(=O)Nc1ccc(S(=O)(=O)NCCC(=O)OCC(=O)c2cc(C)ccc2C)cc1	i	x	-2	x	x	x	x	x	x	x
Nc1ncnc2c1ncn2[C@@H]1O[C@H](CO)C[C@H]1O	i	100*	7	i	i	2	i	i	-0.91	-4
CCCC/C(O)=C1\C(=O)CC(C)(C)CC1=Nc1ccccc1OC	i	25*	3	i	i	1	i	i	-1.1	-4
CC(C)(C)c1ccc(OCc2ccc(C(=O)NCc3cccnc3)o2)cc1	i	100*	1	i	i	4	i	i	-1.1	-16
COc1ccc(OCCC(=O)OCC(=O)NC(=O)NC(C)(C)C)cc1	i	i	2	i	i	3	i	i	-1.2	-12
O=C(Nc1ccccc1)Nc1cccc(Cl)c1	i	i	5	i	i	5	x	x	x	x

Source: PubChem
